Experimental findings from ChEMBL document CHEMBL1961873, “Compounds: GSK PKIS; Assays: Nanosyn kinase panel” (2012) are described below.

SMILES strings stand for the structures. Where “and” joins values, the source holds several entries; their conditions need not be identical. Equal entries are not always repeated.

The target of test [1] is High affinity nerve growth factor receptor (Homo sapiens) (UniProt P04629). The following applies: at 1 µM.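 Also: each value is the mean percent inhibition of TRKA.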
Sequence of High affinity nerve growth factor receptor (Homo sapiens) (P04629 33-796 limits assumed): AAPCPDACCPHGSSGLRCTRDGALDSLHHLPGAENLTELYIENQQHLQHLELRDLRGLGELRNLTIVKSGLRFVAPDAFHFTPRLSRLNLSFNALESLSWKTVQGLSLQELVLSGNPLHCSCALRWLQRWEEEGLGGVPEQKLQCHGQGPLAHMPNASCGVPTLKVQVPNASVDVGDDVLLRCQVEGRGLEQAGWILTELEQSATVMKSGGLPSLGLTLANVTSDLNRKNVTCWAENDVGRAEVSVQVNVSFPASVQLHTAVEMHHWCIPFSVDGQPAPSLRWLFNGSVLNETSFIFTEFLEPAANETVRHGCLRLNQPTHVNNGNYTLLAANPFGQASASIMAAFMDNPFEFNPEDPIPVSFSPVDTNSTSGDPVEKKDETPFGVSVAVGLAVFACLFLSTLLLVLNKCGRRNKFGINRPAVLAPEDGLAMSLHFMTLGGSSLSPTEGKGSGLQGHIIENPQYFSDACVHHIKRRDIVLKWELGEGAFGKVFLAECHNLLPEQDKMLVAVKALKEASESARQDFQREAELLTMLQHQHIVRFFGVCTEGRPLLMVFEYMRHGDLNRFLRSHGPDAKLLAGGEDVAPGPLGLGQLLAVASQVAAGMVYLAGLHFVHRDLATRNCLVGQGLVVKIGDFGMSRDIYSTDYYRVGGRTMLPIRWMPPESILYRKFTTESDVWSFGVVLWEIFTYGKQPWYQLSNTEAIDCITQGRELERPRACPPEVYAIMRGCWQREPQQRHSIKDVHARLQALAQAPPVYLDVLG
The target in test [2] is BDNF/NT-3 growth factors receptor (Homo sapiens) (UniProt Q16620). Particulars: at 0.1 µM.
Test [3] shares this target. Particulars: at 1 µM.
The target of test [4] is NT-3 growth factor receptor (Homo sapiens) (UniProt Q16288). The following applies: at 0.1 µM.
Sequence of NT-3 growth factor receptor (Homo sapiens) (Q16288 32-839 limits assumed): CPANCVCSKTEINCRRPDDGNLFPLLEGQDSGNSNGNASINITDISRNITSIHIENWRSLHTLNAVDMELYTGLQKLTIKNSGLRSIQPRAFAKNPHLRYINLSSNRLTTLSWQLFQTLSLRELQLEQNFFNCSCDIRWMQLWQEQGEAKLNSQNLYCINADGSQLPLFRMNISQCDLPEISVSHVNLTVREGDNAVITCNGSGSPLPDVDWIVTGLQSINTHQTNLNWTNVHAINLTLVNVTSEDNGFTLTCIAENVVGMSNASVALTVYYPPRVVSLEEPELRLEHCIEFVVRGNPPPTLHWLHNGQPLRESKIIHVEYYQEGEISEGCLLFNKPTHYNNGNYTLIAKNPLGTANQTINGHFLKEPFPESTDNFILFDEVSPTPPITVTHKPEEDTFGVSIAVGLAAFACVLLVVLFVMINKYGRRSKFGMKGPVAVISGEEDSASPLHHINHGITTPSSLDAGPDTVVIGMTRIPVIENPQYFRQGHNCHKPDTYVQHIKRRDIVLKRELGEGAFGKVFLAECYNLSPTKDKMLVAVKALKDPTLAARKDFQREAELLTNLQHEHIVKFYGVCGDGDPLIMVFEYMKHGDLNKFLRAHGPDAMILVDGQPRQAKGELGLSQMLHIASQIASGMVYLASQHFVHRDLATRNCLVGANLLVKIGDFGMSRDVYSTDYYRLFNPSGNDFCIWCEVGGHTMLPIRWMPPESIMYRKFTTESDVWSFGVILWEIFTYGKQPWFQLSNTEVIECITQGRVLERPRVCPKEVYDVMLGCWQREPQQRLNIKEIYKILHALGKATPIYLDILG
The target is the same in test [5]. Particulars: at 1 µM.
Test [6] deals with T1, Tyrosine-protein kinase TXK (Homo sapiens) (UniProt P42681).
T1 sequence (whole entry): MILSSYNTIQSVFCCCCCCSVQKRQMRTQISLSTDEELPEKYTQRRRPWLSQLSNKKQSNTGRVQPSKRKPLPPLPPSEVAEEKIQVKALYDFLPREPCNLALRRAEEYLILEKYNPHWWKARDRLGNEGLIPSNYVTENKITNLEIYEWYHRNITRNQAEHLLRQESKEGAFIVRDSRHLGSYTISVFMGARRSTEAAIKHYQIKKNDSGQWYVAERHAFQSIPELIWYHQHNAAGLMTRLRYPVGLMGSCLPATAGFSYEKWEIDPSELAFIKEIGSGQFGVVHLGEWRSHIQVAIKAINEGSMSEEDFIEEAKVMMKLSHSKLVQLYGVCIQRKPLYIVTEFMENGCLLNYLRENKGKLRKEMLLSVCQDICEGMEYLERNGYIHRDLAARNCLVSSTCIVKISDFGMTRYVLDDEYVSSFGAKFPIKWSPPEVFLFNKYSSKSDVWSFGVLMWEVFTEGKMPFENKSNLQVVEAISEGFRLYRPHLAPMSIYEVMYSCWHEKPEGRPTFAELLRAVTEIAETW
Particulars: at 0.1 µM.

Test [7] addresses T1, Tyrosine-protein kinase TXK (Homo sapiens). The following applies: at 1 µM.
Test [8] has as its target Non-receptor tyrosine-protein kinase TYK2 (Homo sapiens) (UniProt P29597). The following applies: at 0.1 µM.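 Also: each value is a mean of the inhibition readings.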
Test [9] concerns the target T2, Dual specificity protein kinase TTK (Homo sapiens) (UniProt P33981).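 Also: reported figures are mean TTK inhibition at 1 µM.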
T2 sequence (whole entry): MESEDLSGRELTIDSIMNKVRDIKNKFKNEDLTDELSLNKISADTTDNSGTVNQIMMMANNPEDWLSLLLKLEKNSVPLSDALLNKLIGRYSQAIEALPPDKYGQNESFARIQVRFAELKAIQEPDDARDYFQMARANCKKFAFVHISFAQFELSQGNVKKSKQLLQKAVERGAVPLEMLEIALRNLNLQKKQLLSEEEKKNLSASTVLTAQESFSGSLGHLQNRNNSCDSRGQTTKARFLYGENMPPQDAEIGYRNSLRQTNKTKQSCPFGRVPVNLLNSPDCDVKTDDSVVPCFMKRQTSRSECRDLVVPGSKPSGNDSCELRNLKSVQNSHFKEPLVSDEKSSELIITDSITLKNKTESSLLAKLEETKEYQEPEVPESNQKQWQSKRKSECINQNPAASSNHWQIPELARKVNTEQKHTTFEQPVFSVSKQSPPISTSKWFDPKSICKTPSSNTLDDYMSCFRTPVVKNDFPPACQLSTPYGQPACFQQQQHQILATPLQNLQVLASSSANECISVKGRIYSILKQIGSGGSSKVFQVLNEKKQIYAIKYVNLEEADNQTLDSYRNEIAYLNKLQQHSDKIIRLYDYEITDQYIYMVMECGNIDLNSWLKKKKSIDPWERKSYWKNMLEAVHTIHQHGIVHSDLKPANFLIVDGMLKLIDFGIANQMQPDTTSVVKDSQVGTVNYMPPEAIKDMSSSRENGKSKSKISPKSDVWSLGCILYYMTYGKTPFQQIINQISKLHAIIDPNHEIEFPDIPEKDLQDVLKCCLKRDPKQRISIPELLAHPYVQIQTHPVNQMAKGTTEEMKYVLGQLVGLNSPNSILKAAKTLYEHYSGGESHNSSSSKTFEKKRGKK
Particulars: at 1 µM.

In test [10] the target is T3, Aurora kinase A (Homo sapiens) (UniProt O14965).
T3 sequence (whole entry): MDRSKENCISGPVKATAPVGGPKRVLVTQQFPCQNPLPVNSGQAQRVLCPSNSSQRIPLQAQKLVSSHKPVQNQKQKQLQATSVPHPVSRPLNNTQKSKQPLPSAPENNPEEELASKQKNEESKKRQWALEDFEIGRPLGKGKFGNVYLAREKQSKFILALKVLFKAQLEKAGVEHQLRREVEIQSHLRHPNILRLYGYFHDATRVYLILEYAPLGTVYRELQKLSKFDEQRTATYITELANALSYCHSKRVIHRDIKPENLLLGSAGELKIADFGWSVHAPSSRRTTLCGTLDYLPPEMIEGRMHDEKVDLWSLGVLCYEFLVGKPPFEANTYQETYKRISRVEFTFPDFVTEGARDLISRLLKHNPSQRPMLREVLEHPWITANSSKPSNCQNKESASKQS
The following applies: at 0.1 µM.

Test [11] has as its target T3, Aurora kinase A (Homo sapiens). Particulars: at 1 µM.
The target in test [12] is Aurora kinase B (Homo sapiens) (UniProt Q96GD4). The following applies: at 0.1 µM.
Sequence of Aurora kinase B (Homo sapiens) (Q96GD4 whole entry): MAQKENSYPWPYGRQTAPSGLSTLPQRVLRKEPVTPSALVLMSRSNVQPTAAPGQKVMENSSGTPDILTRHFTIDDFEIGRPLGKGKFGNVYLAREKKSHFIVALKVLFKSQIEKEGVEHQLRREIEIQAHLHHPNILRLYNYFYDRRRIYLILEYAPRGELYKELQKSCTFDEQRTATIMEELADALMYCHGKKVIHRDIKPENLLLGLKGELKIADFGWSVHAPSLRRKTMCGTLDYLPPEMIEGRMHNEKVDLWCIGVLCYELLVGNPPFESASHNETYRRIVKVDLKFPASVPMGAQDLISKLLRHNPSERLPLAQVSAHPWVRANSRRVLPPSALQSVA
For test [13] the target is unchanged. Particulars: at 1 µM.
The target of test [14] is T4, Aurora kinase C (Homo sapiens) (UniProt Q9UQB9).
T4 sequence (whole entry): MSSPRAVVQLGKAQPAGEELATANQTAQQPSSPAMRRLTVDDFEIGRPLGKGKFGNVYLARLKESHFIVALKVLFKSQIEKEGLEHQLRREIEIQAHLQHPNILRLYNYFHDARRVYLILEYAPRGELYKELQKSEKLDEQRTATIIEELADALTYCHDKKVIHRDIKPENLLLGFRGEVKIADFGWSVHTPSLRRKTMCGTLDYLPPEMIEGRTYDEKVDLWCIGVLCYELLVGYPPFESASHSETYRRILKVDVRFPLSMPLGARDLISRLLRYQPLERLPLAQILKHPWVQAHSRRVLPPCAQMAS
Particulars: at 0.1 µM.

The target in test [15] is T4, Aurora kinase C (Homo sapiens). Particulars: at 1 µM.
The target in test [16] is Serine/threonine-protein kinase 10 (Homo sapiens) (UniProt O94804). The following applies: at 0.1 µM.
For test [17] the target is unchanged. Particulars: at 1 µM.
The target in test [18] is T5, Mitogen-activated protein kinase kinase kinase kinase 2 (Homo sapiens) (UniProt Q12851).
T5 sequence (whole entry): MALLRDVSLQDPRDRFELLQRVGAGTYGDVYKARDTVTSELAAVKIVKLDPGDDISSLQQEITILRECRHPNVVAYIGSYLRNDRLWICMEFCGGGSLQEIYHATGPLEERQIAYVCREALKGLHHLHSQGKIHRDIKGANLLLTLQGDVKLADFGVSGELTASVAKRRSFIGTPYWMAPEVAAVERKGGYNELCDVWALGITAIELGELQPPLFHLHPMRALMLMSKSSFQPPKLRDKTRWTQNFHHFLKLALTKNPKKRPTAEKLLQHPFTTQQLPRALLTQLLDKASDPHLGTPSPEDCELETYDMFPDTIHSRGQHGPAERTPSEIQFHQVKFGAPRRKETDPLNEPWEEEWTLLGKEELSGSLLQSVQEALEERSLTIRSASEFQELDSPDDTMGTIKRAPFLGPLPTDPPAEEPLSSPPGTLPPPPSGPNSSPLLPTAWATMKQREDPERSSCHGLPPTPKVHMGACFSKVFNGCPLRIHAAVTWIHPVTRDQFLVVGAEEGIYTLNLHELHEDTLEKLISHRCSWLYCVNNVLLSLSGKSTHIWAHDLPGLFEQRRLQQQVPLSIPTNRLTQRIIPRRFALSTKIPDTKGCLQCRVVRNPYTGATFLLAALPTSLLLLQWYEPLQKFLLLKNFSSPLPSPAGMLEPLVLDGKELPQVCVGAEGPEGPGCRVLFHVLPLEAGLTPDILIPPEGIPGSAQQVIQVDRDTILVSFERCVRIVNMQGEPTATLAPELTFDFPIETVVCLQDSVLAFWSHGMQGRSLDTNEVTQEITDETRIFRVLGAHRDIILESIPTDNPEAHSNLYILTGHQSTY
The following applies: at 0.1 µM.

Test [19] addresses T5, Mitogen-activated protein kinase kinase kinase kinase 2 (Homo sapiens). The following applies: at 1 µM.
Test [20] has as its target Mitogen-activated protein kinase kinase kinase kinase 4 (Homo sapiens) (UniProt O95819). The following applies: at 0.1 µM.

Sequence of Non-receptor tyrosine-protein kinase TYK2 (Homo sapiens) (P29597 whole entry): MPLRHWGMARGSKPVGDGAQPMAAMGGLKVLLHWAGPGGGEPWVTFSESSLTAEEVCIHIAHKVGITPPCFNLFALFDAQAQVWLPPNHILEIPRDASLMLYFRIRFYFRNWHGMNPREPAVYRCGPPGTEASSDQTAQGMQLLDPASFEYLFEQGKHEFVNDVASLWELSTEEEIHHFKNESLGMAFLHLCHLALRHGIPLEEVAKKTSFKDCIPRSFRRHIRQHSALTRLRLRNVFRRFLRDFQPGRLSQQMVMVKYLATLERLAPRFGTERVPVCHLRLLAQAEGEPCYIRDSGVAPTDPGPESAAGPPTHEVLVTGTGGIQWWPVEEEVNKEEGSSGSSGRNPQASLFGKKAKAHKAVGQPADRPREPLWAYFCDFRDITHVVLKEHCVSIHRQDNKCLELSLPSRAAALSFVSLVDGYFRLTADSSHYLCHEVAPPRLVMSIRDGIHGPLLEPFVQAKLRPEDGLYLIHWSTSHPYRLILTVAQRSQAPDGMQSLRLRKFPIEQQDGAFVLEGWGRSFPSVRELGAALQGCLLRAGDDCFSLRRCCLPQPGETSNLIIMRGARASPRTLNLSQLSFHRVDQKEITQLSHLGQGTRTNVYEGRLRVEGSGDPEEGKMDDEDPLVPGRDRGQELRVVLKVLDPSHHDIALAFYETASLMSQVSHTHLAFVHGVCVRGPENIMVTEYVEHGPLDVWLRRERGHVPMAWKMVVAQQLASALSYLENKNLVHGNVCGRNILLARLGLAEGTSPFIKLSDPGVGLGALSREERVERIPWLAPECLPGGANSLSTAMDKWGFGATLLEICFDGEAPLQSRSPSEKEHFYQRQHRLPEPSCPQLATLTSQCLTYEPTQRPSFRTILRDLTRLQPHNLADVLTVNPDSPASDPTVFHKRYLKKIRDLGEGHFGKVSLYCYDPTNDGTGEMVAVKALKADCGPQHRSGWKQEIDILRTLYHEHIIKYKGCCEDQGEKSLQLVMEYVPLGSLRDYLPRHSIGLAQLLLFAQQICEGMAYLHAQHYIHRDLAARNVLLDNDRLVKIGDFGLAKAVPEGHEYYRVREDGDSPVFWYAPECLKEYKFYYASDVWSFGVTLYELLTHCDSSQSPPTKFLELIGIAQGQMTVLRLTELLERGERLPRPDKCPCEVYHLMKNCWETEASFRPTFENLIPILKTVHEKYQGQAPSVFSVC
Sequence of Mitogen-activated protein kinase kinase kinase kinase 4 (Homo sapiens) (O95819 2-1239 limits assumed): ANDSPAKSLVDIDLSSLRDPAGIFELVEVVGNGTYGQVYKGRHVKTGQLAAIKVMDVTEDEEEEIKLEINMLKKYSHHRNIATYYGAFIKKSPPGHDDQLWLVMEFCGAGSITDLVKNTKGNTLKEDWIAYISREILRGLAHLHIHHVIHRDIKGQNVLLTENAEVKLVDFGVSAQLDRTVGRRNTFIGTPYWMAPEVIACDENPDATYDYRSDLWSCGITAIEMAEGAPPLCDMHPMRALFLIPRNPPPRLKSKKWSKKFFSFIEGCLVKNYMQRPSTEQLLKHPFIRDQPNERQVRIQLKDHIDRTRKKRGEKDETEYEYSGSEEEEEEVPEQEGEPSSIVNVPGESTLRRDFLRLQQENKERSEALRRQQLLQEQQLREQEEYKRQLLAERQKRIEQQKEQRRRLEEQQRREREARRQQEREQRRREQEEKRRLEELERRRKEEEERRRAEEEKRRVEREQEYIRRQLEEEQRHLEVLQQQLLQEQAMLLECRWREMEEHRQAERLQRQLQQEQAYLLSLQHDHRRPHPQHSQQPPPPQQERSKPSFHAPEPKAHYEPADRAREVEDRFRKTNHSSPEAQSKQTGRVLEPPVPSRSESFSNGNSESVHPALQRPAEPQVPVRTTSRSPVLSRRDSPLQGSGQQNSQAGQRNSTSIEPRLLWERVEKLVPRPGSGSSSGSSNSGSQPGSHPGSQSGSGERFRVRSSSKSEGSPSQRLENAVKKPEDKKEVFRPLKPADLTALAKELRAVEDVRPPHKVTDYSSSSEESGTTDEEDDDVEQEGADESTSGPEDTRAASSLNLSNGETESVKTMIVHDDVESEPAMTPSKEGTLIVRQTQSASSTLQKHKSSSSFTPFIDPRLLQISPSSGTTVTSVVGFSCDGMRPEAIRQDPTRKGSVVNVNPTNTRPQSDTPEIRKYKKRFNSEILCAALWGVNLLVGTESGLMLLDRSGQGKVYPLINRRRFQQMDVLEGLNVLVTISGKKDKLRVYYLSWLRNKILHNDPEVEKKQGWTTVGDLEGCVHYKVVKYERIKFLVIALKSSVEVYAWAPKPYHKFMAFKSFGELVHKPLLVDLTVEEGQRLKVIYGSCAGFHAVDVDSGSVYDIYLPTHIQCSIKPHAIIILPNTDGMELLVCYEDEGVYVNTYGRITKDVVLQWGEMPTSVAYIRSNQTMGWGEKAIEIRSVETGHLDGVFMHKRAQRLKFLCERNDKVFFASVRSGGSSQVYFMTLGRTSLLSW

As to `FC(F)(F)CNc1nccc(-c2cnn3ncccc23)n1`, the inhibition (as a rule, the change of the read-out against control, counted positive when it falls) in [1] is 2.2%; in test [2], 0.64%; in [3], -0.08%; in test [4], 0.73%; in [5], 0.22%; in [6], -0.11%. The inhibition in [7] was 1.8%; in [8] it was -4.86%; in test [9], 8.83%; in test [10], 2.68%; in [11] it was 1.83%; in [12] it was 1.65%. Besides, the inhibition in test [13] was 4.22%; in test [14], 0.63%; in test [15], 2.77%; in test [16] it was 2.56%; in [17] it was 6.33%; in [18] it was -0.83%. Further, the inhibition in test [19] is 1.5%; in test [20], 1.9%.
With `Cn1c(-c2nonc2N)nc2cnccc21`, the inhibition was determined as 0.76% in test [1]; 1.23% in test [2]; 0.53% in test [3]; 2% in [4]; 1.22% in [5]; 4.05% in test [6]. For the same molecule, the inhibition in test [7] was 4.22%; in test [8], -2.09%; in [9], 8.28%; in [10] it was 1.22%; in test [11], 7.19%; in [12], 1.6%. Besides, the inhibition in [13] was 4.18%; in [14], 1.42%; in test [15] it was 4.49%; in test [16], 4.28%; in [17], 7.08%; in test [18], 0.8%. Also, the inhibition was 6.6% in test [19] and 6.14% in test [20].
For the molecule `Cc1c2ccc(N(C)c3ccnc(Nc4cccc(S(N)(=O)=O)c4)n3)cc2nn1C`, the inhibition in [1] amounted to 7.91%; in [2], 4.05%; in test [3] it was 9.82%; in test [4], 4.05%; in [5], 11.1%; in test [6], 20.5%. Also, the inhibition was 59.4% in test [7]; -3.68% in [8]; 29.9% in [9]; 11.7% in [10]; 72.2% in test [11]; 12.5% in [12]. The inhibition in [13] came out at 54.2%; in [14] it was 15.8%; in [15], 81.6%; in test [16] it was 23.4%; in test [17] it was 64.4%; in test [18], 7.77%. Moreover, the inhibition was 41% in [19] and 11.1% in test [20].
`COc1cc(Nc2ncc(-c3ccccc3)o2)cc(OC)c1`: the inhibition in test [1] is 19.7%; in test [2], 8.32%; in test [3], 35.2%; in test [4], 6.57%; in [5], 30.5%; in test [6], -1%. Also, the inhibition in test [7] is 8.54%; in [8] it was -5.97%; in test [9] it was 11.9%; in [10] it was 5.61%; in [11], 30.3%; in [12], 5%. The inhibition was 19.7% in test [13]; 3.27% in [14]; 29.6% in test [15]; 8.54% in [16]; 12.9% in [17]; 0.95% in test [18]. Further, the inhibition was 7.2% in test [19] and 7.08% in [20].
In the case of `COc1ccc(Nc2ncc(-c3ccccc3)o2)cc1OC`, the inhibition in test [1] turned out to be 14.1%; in test [2], 2.88%; in test [3] it was 27.1%; in test [4], 2.7%; in [5] it was 27.1%; in test [6], 4.28%. Besides, the inhibition in test [7] came out at 17.8%; in test [8] it was 0.66%; in test [9] it was 1.06%; in [10], 9.76%; in test [11], 75.4%; in test [12] it was 8.72%. Besides, the inhibition was 51.1% in test [13]; 10.2% in [14]; 82.2% in [15]; -1.08% in [16]; 11.2% in test [17]; 3.92% in test [18]. Further, the figures for the inhibition in test [19] and in [20] were 14.3% and 8.63%, respectively.
Take `CN1CCN(Cc2ccc(-c3cc4ncnc(Nc5ccc(OCc6cccc(F)c6)c(Cl)c5)c4s3)o2)CC1`: the inhibition in test [1] is 3.16% and 2.15%; in test [2], 3.04% and 3.64%; in test [3] it was 2.54% and 4.97%; in [4] it was 2.27% and 4.29%; in test [5], 3.84% and 5.78%; in test [6], -1.05% and 3.1%. Besides, the inhibition is 5.76% and 4.28% in test [7]; -2.41% and -3.9% in test [8]; 8.37% and 11.4% in test [9]; 1.75% and 2.97% in [10]; 6.51% and 11.8% in test [11]; 16% and 13% in test [12]. In addition, the inhibition in test [13] was 45.6% and 53%; in test [14], 4.18% and 3.42%; in test [15], 26.1% and 40.5%; in test [16], 17.4% and 22.1%; in [17] it was 56.8% and 67%; in test [18] it was 2.1% and 1.95%. The inhibition in test [19] is 13% and 8.01%; in [20], 2.96% and 6.93%.
